Source: PubChem BioAssay AID1159580 (chemical genetic matrix, 2015)
Hit rate of the full screen: of about 5,500 compounds, about 2,000 (36%) were called active. Not shown: some 18% with an inconclusive outcome. Cut-off read from the data, not from the text of the source: active = normalized growth mostly below about 0.91 (no sharp cut-off); inconclusive = no clear call, values can overlap the other calls; inactive = mostly above about 0.92. The list shows a part of the results.

Assay: chemical genetic growth profiling, strain panel (AID 1159580);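 note: tested at 20 µM; growth read once vehicle control cultures reached saturation at 30 °C; 1 = growth at the plate median or of vehicle wells; lower values mean less growth of the strain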
Conditions: growth OD

Measured: normalized growth

C=CC1=C(C(=O)O)N2C(=O)[C@@H](NC(=O)/C(=N/O)c3csc(N)n3)[C@H]2SC1
inactive: S. cerevisiae deletion strains, locus YJR066W, strain TOR1, active compounds read low 0.95 | S. cerevisiae deletion strains, locus YJR075W, strain HOC1, active compounds read low 1.01 | S. cerevisiae deletion strains, locus YKL009W, strain mrt4, active compounds read low 0.995 | S. cerevisiae deletion strains, locus YKL068W, active compounds read low 1 | S. cerevisiae deletion strains, locus YKL085W, strain MDH1 (second series), active compounds read low 0.989 | S. cerevisiae deletion strains, locus YKL085W, strain MDH1, active compounds read low 0.989 | S. cerevisiae deletion strains, locus YKL160W, strain elf1, active compounds read low 1.02 | S. cerevisiae deletion strains, locus YKL190W, strain CNB1, active compounds read low 1.02 | S. cerevisiae deletion strains, locus YKR001C, strain vps1, active compounds read low 0.979 | S. cerevisiae deletion strains, locus YKR026C, strain gcn3, active compounds read low 1.03 | S. cerevisiae deletion strains, locus YKR091W, strain srl3, active compounds read low 1.02 | S. cerevisiae deletion strains, locus YLL001W, strain dnm1, active compounds read low 1.02 | S. cerevisiae deletion strains, locus YLL026W, active compounds read low 1.03 | S. cerevisiae deletion strains, locus YLL041C, strain sdh2, active compounds read low 1.02 | S. cerevisiae deletion strains, locus YLR027C, strain aat2, active compounds read low 1.02 | S. cerevisiae deletion strains, locus YLR039C, strain RIC1, active compounds read low 1.04 | S. cerevisiae deletion strains, locus YLR058C, strain SHM2, active compounds read low 0.996 | S. cerevisiae deletion strains, locus YLR102C, strain apc9, active compounds read low 0.997 | S. cerevisiae deletion strains, locus YLR113W, strain HOG1, active compounds read low 1.02 | S. cerevisiae deletion strains, locus YLR221C, strain rsa3, active compounds read low 1.04 | S. cerevisiae deletion strains, locus YLR258W, strain gsy2, active compounds read low 1.02 | S. cerevisiae deletion strains, locus YLR262C, strain YPT6 (second series), active compounds read low 1.04 | S. cerevisiae deletion strains, locus YLR262C, strain YPT6, active compounds read low 1.02 | S. cerevisiae deletion strains, locus YLR268W, strain sec22, active compounds read low 1 | S. cerevisiae deletion strains, locus YLR320W, strain mms22, active compounds read low 1.02 | S. cerevisiae deletion strains, locus YLR330W, strain CHS5, active compounds read low 0.992 | S. cerevisiae deletion strains, locus YLR342W, strain FKS1 (second series), active compounds read low 1.02 | S. cerevisiae deletion strains, locus YLR342W, strain FKS1, active compounds read low 1.03 | S. cerevisiae deletion strains, locus YLR357W, strain rsc2, active compounds read low 1.02 | S. cerevisiae deletion strains, locus YLR370C, strain arc18, active compounds read low 1.02 | S. cerevisiae deletion strains, locus YLR371W, strain rom2, active compounds read low 0.994 | S. cerevisiae deletion strains, locus YLR384C, strain iki3, active compounds read low 1.02 | S. cerevisiae deletion strains, locus YLR418C, strain cdc73, active compounds read low 0.998 | S. cerevisiae deletion strains, locus YML016C, strain PPZ1, active compounds read low 0.987 | S. cerevisiae deletion strains, locus YML032C, strain rad52, active compounds read low 1 | S. cerevisiae deletion strains, locus YML120C, strain ndi1, active compounds read low 1.02 | S. cerevisiae deletion strains, locus YML124C, strain tub3, active compounds read low 0.993 | S. cerevisiae deletion strains, locus YMR058W, strain fet3, active compounds read low 1.01 | S. cerevisiae deletion strains, locus YMR078C, strain ctf18, active compounds read low 0.989 | S. cerevisiae deletion strains, locus YMR125W, strain sto1, active compounds read low 1.03 | S. cerevisiae deletion strains, locus YMR129W, active compounds read low 1.01 | S. cerevisiae deletion strains, locus YMR205C, strain PFK2, active compounds read low 1.03 | S. cerevisiae deletion strains, locus YMR223W, strain ubp8, active compounds read low 0.994 | S. cerevisiae deletion strains, locus YMR231W, strain pep5, active compounds read low 1.02 | S. cerevisiae deletion strains, locus YMR263W, strain SAP30, active compounds read low 1.04 | S. cerevisiae deletion strains, locus YMR307W, strain GAS1, active compounds read low 1.05 | S. cerevisiae deletion strains, locus YNL067W, strain RPL9B, active compounds read low 1.08 | S. cerevisiae deletion strains, locus YNL071W, strain lat1, active compounds read low 1.02 | S. cerevisiae deletion strains, locus YNL128W, strain TEP1, active compounds read low 1.02 | S. cerevisiae deletion strains, locus YNL153C, strain GIM3, active compounds read low 1 | S. cerevisiae deletion strains, locus YNL183C, strain NPR1, active compounds read low 0.956 | S. cerevisiae deletion strains, locus YNL209W, strain ssb2, active compounds read low 1.01 | S. cerevisiae deletion strains, locus YNL233W, strain BNI4, active compounds read low 1 | S. cerevisiae deletion strains, locus YNL248C, strain rpa49, active compounds read low 1.04 | S. cerevisiae deletion strains, locus YNL250W, strain rad50, active compounds read low 0.99 | S. cerevisiae deletion strains, locus YNL271C, strain bni1, active compounds read low 0.99 | S. cerevisiae deletion strains, locus YNL298W, strain CLA4, active compounds read low 0.982 | S. cerevisiae deletion strains, locus YNL307C, strain MCK1, active compounds read low 1.01 | S. cerevisiae deletion strains, locus YNL322C, strain KRE1 (second series), active compounds read low 1.04 | S. cerevisiae deletion strains, locus YNL322C, strain KRE1, active compounds read low 1 | S. cerevisiae deletion strains, locus YNR049C, strain mso1, active compounds read low 1.02 | S. cerevisiae deletion strains, locus YNR052C, strain pop2, active compounds read low 1 | S. cerevisiae deletion strains, locus YOL006C, strain TOP1, active compounds read low 0.995 | S. cerevisiae deletion strains, locus YOL012C, strain htz1 1.75 | S. cerevisiae deletion strains, locus YOR001W, strain rrp6, active compounds read low 1.03 | S. cerevisiae deletion strains, locus YOR061W, strain CKA2, active compounds read low 0.994 | S. cerevisiae deletion strains, locus YOR069W, strain VPS5, active compounds read low 0.998 | S. cerevisiae deletion strains, locus YOR070C, strain gyp1, active compounds read low 1.01 | S. cerevisiae deletion strains, locus YOR080W, strain dia2, active compounds read low 1.04 | S. cerevisiae deletion strains, locus YOR083W, strain WHI5, active compounds read low 1.02 | S. cerevisiae deletion strains, locus YOR106W, strain vam3, active compounds read low 1.03 | S. cerevisiae deletion strains, locus YOR136W, strain idh2, active compounds read low 0.988 | S. cerevisiae deletion strains, locus YOR144C, strain elg1, active compounds read low 0.979 | S. cerevisiae deletion strains, locus YOR184W, strain ser1, active compounds read low 0.993 | S. cerevisiae deletion strains, locus YOR231W, strain MKK1, active compounds read low 0.978 | S. cerevisiae deletion strains, locus YOR265W, strain rbl2, active compounds read low 1.02 | S. cerevisiae deletion strains, locus YOR270C, strain vph1, active compounds read low 1.03 | S. cerevisiae deletion strains, locus YOR290C, strain snf2, active compounds read low 1.01 | S. cerevisiae deletion strains, locus YOR316C, strain cot1, active compounds read low 0.994 | S. cerevisiae deletion strains, locus YPL051W, strain arl3, active compounds read low 1.03 | S. cerevisiae deletion strains, locus YPL055C, strain LGE1, active compounds read low 1.03 | S. cerevisiae deletion strains, locus YPL078C, strain atp4, active compounds read low 1.02 | S. cerevisiae deletion strains, locus YPL106C, strain sse1, active compounds read low 1.04 | S. cerevisiae deletion strains, locus YPL240C, strain hsp82, active compounds read low 1.03 | S. cerevisiae deletion strains, locus YPL241C, strain CIN2, active compounds read low 1.01 | S. cerevisiae deletion strains, locus YPL256C, strain CLN2, active compounds read low 0.957 | S. cerevisiae deletion strains, locus YPR141C, strain kar3, active compounds read low 0.984 | S. cerevisiae deletion strains, locus YPR163C, strain tif3, active compounds read low 0.991 | S. cerevisiae deletion strains, locus YPR167C, strain met16, active compounds read low 0.994 | S. cerevisiae deletion strains, strain wtn01, active compounds read low 0.993 | S. cerevisiae strains, strain wild type, active compounds read low 1.03
